# Assay results as given in the supplement of paper PMC8728848.
# This is one part of a sample in which the strongest signals are shown more often than they occur.
# B1: Banana lectin (Musa acuminata) (protein)
# chain: MNGAIKVGAWGGNGGSAFDMGPAYRIISVKIFSGDVVDGVDVTFTYYGKTETRHYGGSGGTPHEIVLQEGEYLVGMAGEVANYTGAVVLGKLGFSTNKKAYGPFGNTGGTPFSLPIAAGKISGFFGRGGKFLDAIGVYLEPLEHHHHHH
# Key:
# Assay in all cases: glycan array binding signal (z-score within array); higher = stronger binding
# Details in all cases: glycan notation: IUPAC condensed, linker removed; mutation: H84T
# Fuc(a1-2)Gal(b1-3)GlcNAc = target: Fuc(a1-2)Gal(b1-3)GlcNAc
# Outline: (§1)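 The Consortium for Functional Glycomics database supplied 3228 glycan arrays, of which those lacking an available protein sequence were dropped. The binding signal, a within-array Z-score, was averaged across arrays of the same protein sequence and across linkers. Negative scores can be read as non-binding.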
# [1] = target: Fuc(a1-2)Gal(b1-3)GlcNAc(b1-2)Man(a1-3)[Fuc(a1-2)Gal(b1-3)GlcNAc(b1-2)Man(a1-6)]Man(b1-4)GlcNAc(b1-4)[Fuc(a1-6)]GlcNAc
# Outline: as §1
# [2] = target: Fuc(a1-2)Gal(b1-4)GlcNAc(b1-3)Gal(b1-4)GlcNAc(b1-2)Man(a1-3)[Fuc(a1-2)Gal(b1-4)GlcNAc(b1-3)Gal(b1-4)GlcNAc(b1-2)Man(a1-6)]Man(b1-4)GlcNAc(b1-4)GlcNAc
# Outline: as §1
# [3] = target: Fuc(a1-2)Gal(b1-4)[Fuc(a1-3)]GlcNAc(b1-3)[Neu5Ac(a2-6)Gal(b1-4)GlcNAc(b1-6)]Gal(b1-4)Glc
# Outline: as §1
# [4] = target: Fuc(a1-2)[GalNAc(a1-3)]Gal(b1-3)GalNAc(b1-3)Gal(a1-4)Gal(b1-4)Glc
# Outline: as §1
# Fuc(a1-3)GlcNAc = target: Fuc(a1-3)GlcNAc
# Outline: as §1
# Fuc(b1-3)GlcNAc = target: Fuc(b1-3)GlcNAc
# Outline: as §1
# [5] = target: Gal(a1-3)Gal(b1-3)[Fuc(a1-4)]GlcNAc(b1-2)Man(a1-3)[Gal(a1-3)Gal(b1-3)[Fuc(a1-4)]GlcNAc(b1-2)Man(a1-6)]Man(b1-4)GlcNAc(b1-4)GlcNAc
# Outline: as §1
# [6] = target: Gal(b1-3)GlcNAc(b1-6)GalNAc
# Outline: as §1
# [7] = target: Gal(b1-3)[Neu5Ac(a2-6)]GalNAc
# Outline: as §1
# [8] = target: Gal(b1-4)GlcNAc(b1-2)[Gal(b1-4)GlcNAc(b1-6)]Man(a1-6)[GlcNAc(b1-4)][Gal(b1-4)GlcNAc(b1-2)Man(a1-3)]Man(b1-4)GlcNAc(b1-4)GlcNAc
# Outline: as §1
# [9] = target: Gal(b1-4)GlcNAc(b1-6)Gal(b1-4)GlcNAc
# Outline: as §1
# [10] = target: Gal3S(b1-4)[Fuc(a1-3)]GlcNAc6S
# Outline: as §1
# [11] = target: GlcNAc(a1-4)Gal(b1-4)GalNAc
# Outline: as §1
# [12] = target: GlcNAc(b1-3)Gal(b1-4)GlcNAc(b1-3)Gal(b1-4)GlcNAc(b1-3)Gal(b1-4)GlcNAc(b1-2)Man(a1-3)[GlcNAc(b1-3)Gal(b1-4)GlcNAc(b1-3)Gal(b1-4)GlcNAc(b1-3)Gal(b1-4)GlcNAc(b1-2)Man(a1-6)]Man(b1-4)GlcNAc(b1-4)[Fuc(a1-6)]GlcNAc
# Outline: as §1
# [13] = target: GlcNAc6S(b1-3)Gal(b1-4)GlcNAc
# Outline: as §1
# Kdn(a2-3)Gal(b1-4)GlcNAc = target: Kdn(a2-3)Gal(b1-4)GlcNAc
# Outline: as §1
# [14] = target: Man(a1-2)Man(a1-2)Man(a1-6)[Man(a1-3)]Man
# Outline: as §1
# [15] = target: Man(a1-2)Man(a1-3)[Man(a1-2)Man(a1-6)]Man
# Outline: as §1
# [16] = target: Man(a1-2)Man(a1-3)[Man(a1-2)Man(a1-6)]Man(a1-6)[Man(a1-2)Man(a1-2)Man(a1-3)]Man
# Outline: as §1
# [17] = target: Man(a1-2)Man(a1-3)[Man(a1-2)Man(a1-6)]Man(a1-6)[Man(a1-2)Man(a1-2)Man(a1-3)]Man(b1-4)GlcNAc(b1-4)GlcNAc
# Outline: as §1
# [18] = target: Man(a1-2)Man(a1-3)[Man(a1-6)]Man(a1-6)[Man(a1-2)Man(a1-3)]Man(b1-4)GlcNAc(b1-4)GlcNAc
# Outline: as §1
# [19] = target: Man(a1-2)Man(a1-6)[Man(a1-3)]Man(a1-6)[Man(a1-2)Man(a1-2)Man(a1-3)]Man
# Outline: as §1
# [20] = target: Man(a1-2)Man(a1-6)[Man(a1-3)]Man(a1-6)[Man(a1-2)Man(a1-2)Man(a1-3)]Man(b1-4)GlcNAc(b1-4)GlcNAc
# Outline: as §1
# Man(a1-3)[Man(a1-6)]Man = target: Man(a1-3)[Man(a1-6)]Man
# Outline: as §1
# [21] = target: Man(a1-3)[Man(a1-6)]Man(a1-6)[Man(a1-2)Man(a1-3)]Man(b1-4)GlcNAc(b1-4)GlcNAc
# Outline: as §1
# [22] = target: Man(a1-3)[Man(a1-6)]Man(a1-6)[Man(a1-3)]Man(b1-4)GlcNAc(b1-4)GlcNAc
# Outline: as §1
# [23] = target: Man(a1-3)[Man(a1-6)]Man(b1-4)GlcNAc(b1-4)GlcNAc
# Outline: as §1
# [24] = target: Man(a1-3)[Man(a1-6)]Man(b1-4)GlcNAc(b1-4)[Fuc(a1-6)]GlcNAc
# Outline: as §1
# Neu5Ac(a2-3)Gal = target: Neu5Ac(a2-3)Gal
# Outline: as §1
# [25] = target: Neu5Ac(a2-3)Gal(b1-4)GlcNAc(b1-2)Man
# Outline: as §1
# [26] = target: Neu5Ac(a2-3)Gal(b1-4)GlcNAc(b1-2)Man(a1-3)[Neu5Ac(a2-3)Gal(b1-4)GlcNAc(b1-2)Man(a1-6)]Man(b1-4)GlcNAc(b1-4)GlcNAc
# Outline: as §1
# [27] = target: Neu5Ac(a2-3)Gal(b1-4)GlcNAc(b1-3)Gal(b1-3)GlcNAc
# Outline: as §1
# [28] = target: Neu5Ac(a2-3)Gal(b1-4)GlcNAc(b1-3)Gal(b1-4)GlcNAc(b1-3)[Neu5Ac(a2-3)Gal(b1-4)GlcNAc(b1-3)Gal(b1-4)GlcNAc(b1-6)]GalNAc
# Outline: as §1
# [29] = target: Neu5Ac(a2-3)Gal(b1-4)GlcNAc(b1-3)Gal(b1-4)[Fuc(a1-3)]GlcNAc
# Outline: as §1
# [30] = target: Neu5Ac(a2-3)Gal(b1-4)[Fuc(a1-3)]GlcNAc
# Outline: as §1
# [31] = target: Neu5Ac(a2-3)Gal(b1-4)[Fuc(a1-3)]GlcNAc(b1-6)[Gal(b1-3)]GalNAc
# Outline: as §1
# [32] = target: Neu5Ac(a2-6)Gal(b1-4)GlcNAc(b1-2)Man(a1-3)[Man(a1-6)]Man(b1-4)GlcNAc(b1-4)GlcNAc
# Outline: as §1
# [33] = target: Neu5Ac(a2-6)Gal(b1-4)GlcNAc(b1-2)[Neu5Ac(a2-6)Gal(b1-4)GlcNAc(b1-4)]Man(a1-3)[GlcNAc(b1-4)][Neu5Ac(a2-6)Gal(b1-4)GlcNAc(b1-4)Man(a1-6)]Man(b1-4)GlcNAc(b1-4)GlcNAc
# Outline: as §1
# [34] = target: Neu5Ac(b2-6)Gal(b1-4)GlcNAc
# Outline: as §1
# [35] = target: Neu5Gc(a2-8)Neu5Gc(a2-3)Gal(b1-4)GlcNAc
# Outline: as §1
binder,measurement,setting,value
B1,glycan array binding signal (z-score),Fuc(a1-2)Gal(b1-3)GlcNAc,-0.164
same,glycan array binding signal (z-score),[1],-0.026
same,glycan array binding signal (z-score),[2],-0.09
same,glycan array binding signal (z-score),[3],-0.193
same,glycan array binding signal (z-score),[4],-0.165
same,glycan array binding signal (z-score),Fuc(a1-3)GlcNAc,-0.218
same,glycan array binding signal (z-score),Fuc(b1-3)GlcNAc,-0.189
same,glycan array binding signal (z-score),[5],0.562
same,glycan array binding signal (z-score),[6],-0.155
same,glycan array binding signal (z-score),[7],-0.154
same,glycan array binding signal (z-score),[8],-0.098
same,glycan array binding signal (z-score),[9],-0.206
same,glycan array binding signal (z-score),[10],-0.177
same,glycan array binding signal (z-score),[11],-0.184
same,glycan array binding signal (z-score),[12],-0.082
same,glycan array binding signal (z-score),[13],-0.199
same,glycan array binding signal (z-score),Kdn(a2-3)Gal(b1-4)GlcNAc,-0.189
same,glycan array binding signal (z-score),[14],8.2
same,glycan array binding signal (z-score),[15],2.21
same,glycan array binding signal (z-score),[16],7.07
same,glycan array binding signal (z-score),[17],5.46
same,glycan array binding signal (z-score),[18],4.86
same,glycan array binding signal (z-score),[19],5.72
same,glycan array binding signal (z-score),[20],10.1
same,glycan array binding signal (z-score),Man(a1-3)[Man(a1-6)]Man,6.01
same,glycan array binding signal (z-score),[21],11.3
same,glycan array binding signal (z-score),[22],5.96
same,glycan array binding signal (z-score),[23],4.6
same,glycan array binding signal (z-score),[24],1.98
same,glycan array binding signal (z-score),Neu5Ac(a2-3)Gal,-0.212
same,glycan array binding signal (z-score),[25],-0.188
same,glycan array binding signal (z-score),[26],-0.182
same,glycan array binding signal (z-score),[27],-0.175
same,glycan array binding signal (z-score),[28],-0.109
same,glycan array binding signal (z-score),[29],-0.179
same,glycan array binding signal (z-score),[30],-0.19
same,glycan array binding signal (z-score),[31],-0.16
same,glycan array binding signal (z-score),[32],0.399
same,glycan array binding signal (z-score),[33],-0.177
same,glycan array binding signal (z-score),[34],-0.184
same,glycan array binding signal (z-score),[35],-0.162
